Source: PubChem BioAssay
Vaccinia Venus: inhibitors of vaccinia virus (Venus reporter); Vaccinia virus Venus reporter expression, fluorescence; Potency, µM (highest dose often 36.5 µM), inactives show top-dose activity change, negative = inhibition, actives largely listed as inhibitors; 330,000 compounds, 0.46% hits; calls by dose curve; tested in A549 cells; note: potency is the fitted concentration of half-maximal effect; % is set by controls: 0 for no effect and ±100 for the full control effect; nearly all actives have a fitted effect of over 30% in size
Cycloheximide cs: counter-screen hit for Shiga toxin inhibitors, cycloheximide | cell reporter, cycloheximide protein synthesis inhibition counterscreen | max response, % | 300,000 compounds, 12% hits; in the data active = max response mostly above about 13%, no sharp cut-off; inactive = mostly below about 14%; note: read at 38.3 µM for the half of the compounds with a filed dose; 0% is about no effect
Shiga inhibitor: inhibitors of Shiga toxin in Vero cells | inhibition, % at 38.7 µM | 290,000 compounds, 9.2% hits | Vero cells, Shiga toxin protein synthesis inhibition reporter | AID 2315; in the data active = inhibition mostly above about 28%, no sharp cut-off; inactive = mostly below about 43%; note: 0% is about no effect
VACV mCherry inh: vaccinia inhibition (mCherry reporter); Vaccinia virus mCherry reporter infection, fluorescence; Potency, µM (top dose mostly 36.5 µM), for inactives: at the highest dose activity change, negative = inhibition, most hits filed as inhibitors; 310,000 compounds, 0.63% hits; AID 720579; calls by dose curve; tested in A549 cells; note: potency is the fitted concentration of half-maximal effect; % is set by controls: 0 for no effect and ±100 for the full control effect; nearly all actives have a fitted effect of over 35% in size
Lassa entry inh: inhibitors of Lassa virus binding or cell entry; Lassa virus pseudotype entry inhibition, cell reporter; Potency, µM (doses to about 37.9 µM), without a hit: at the top dose activity change, negative = inhibition, most hits filed as inhibitors; 300,000 compounds, 1.2% hits; calls by dose curve; tested in HEK293 cells; note: potency is the fitted concentration of half-maximal effect; % is set by controls: 0 for no effect and ±100 for the full control effect; nearly all actives have a fitted effect of over 50% in size
MARV entry inh: blocks Marburg virus binding to or entry into cells. Potency, µM (series often up to 37.8 µM), inactives show at the highest dose activity change, negative = inhibition, most hits filed as inhibitors. 300,000 compounds, 1.8% hits. Marburg virus pseudotyped entry inhibition, cell reporter; calls by dose curve; tested in HEK293 cells; note: potency is the fitted concentration of half-maximal effect; % is set by controls: 0 for no effect and ±100 for the full control effect
Numbers without * were called inactive; i = inactive; ? = inconclusive; nt = not tested or not shown; [ ] = remark or other dose. Shown is part of a subset that was picked to be rich in hits.

SMILES	Vaccinia Venus	Cycloheximide cs	Shiga inhibitor	VACV mCherry inh	Lassa entry inh	MARV entry inh
COc1ccc(NC(=O)Nc2ccccc2F)c([N+](=O)[O-])c1	-14%	26*	69*	-25%	nt	nt
O=c1c2c3c(sc2nc2n1CCCC2)CCC3	-11%	3	-7	-20%	-10%	2%
CCn1c(NCc2cccc(OC)c2OC)nc2ccccc21	-18%	13	26*	-5%	5%	1%
O=C(OCC12CC3CC(CC(C3)C1)C2)c1ccc(NCc2cc(O)ccc2O)cc1	?	nt	nt	?	4.47µM*	?
CC1CSc2nc3sc4c(c3c(=O)n21)CCCC4 (stereo not drawn)	-26%	22*	26	nt	4%	?
COc1ccccc1Cc1nc2ccccc2nc1SCC(=O)N1CCC(C)CC1	-11%	nt	nt	-7%	-9%[46.1 µM]	nt
CCOc1ccc2nc(N3C(=O)CNC3=S)sc2c1	11%	35*	46*	-13%	?	?
O=c1c2c3c(sc2nc2n1CCCC2)CCCCC3	-25%	44*	51	nt	8%	?
N=c1c2c3c(sc2nc2n1CCCCC2)CCCCC3	-20%	32*	73*	nt	15%	?
CC1=Nn2c(nc3sc4c(c3c2=O)CCCC4)SC1	-20%	24*	57	?	12%	?
O=c1c2c3c(sc2nc2n1CCCS2)CCCC3	nt	42*	52	nt	?	12%
O=c1c2c3c(sc2nc2n1CCCCC2)CCCC3	nt	31*	97*	nt	0%	19%
CC(NC(=O)C1CCOCC1)c1nnc2n1CCN(Cc1ccc(F)cc1)CC2 (stereo not drawn)	-4%	nt	nt	-15%	nt	nt
O=C(Nc1ccccc1N1CCCCC1)c1ccc(F)cc1	-13%	-3	-9	i	-13%	-17%
Cc1ccc(N(CCO)C(=S)Nc2ccccc2)cc1	-13%	-2	18	-7%	?	10%[46.1 µM]
CCN1C(=O)c2ccccc2Sc2ccc(NC(=O)N3CCN(c4cc(C)ccc4C)CC3)cc21	-22%	nt	nt	-27%	-4%[46.1 µM]	?
COc1ccc(NC(=O)Nc2ccccc2F)c(C)c1	0%	19*	52	-13%	6%	-10%[46.1 µM]
Cc1ccc(C(c2c(O)cc(C)n(Cc3ccco3)c2=O)N2CCC(C)CC2)cc1 (stereo not drawn)	-9%	nt	nt	-8%	1%[46.1 µM]	nt
COc1ccc(NC(=O)Nc2ccccc2F)cc1	-13%	32*	47	i	?	?
COc1ccc(C2=NOC(CNC(=O)c3ccccc3Br)C2)c(OC)c1 (stereo not drawn)	nt	2	-3	nt	nt	nt
O=C(Nc1ccc(F)cc1)Nc1cccnc1Cl	-16%	35*	58*	0%	?	?
COC(=O)c1sccc1NC(=O)Nc1ccccc1F	-12%	-3	11	i	nt	nt
O=C(Nc1ccccc1F)Nc1ccccc1N1CCCCC1	?	10.0*	11	?	?	-17%
COc1cc(N)ccc1NC(=O)c1cc2ccccc2o1	nt	41.9*	63.8*	nt	nt	nt
C=C1CC2(CC(c3ccccc3)OC(c3ccccc3)C2)OC1=O (stereo not drawn)	?	nt	nt	11.2µM*	?	?
SMILES	Vaccinia Venus	Cycloheximide cs	Shiga inhibitor	VACV mCherry inh	Lassa entry inh	MARV entry inh
O=C(Nc1ccccc1)NC1CCS(=O)(=O)C1 (stereo not drawn)	1%	-3	1	nt	3%	-2%
COc1cccc(COC(=O)Nc2ccccc2F)c1	-1%	29*	117*	-7%	?	?
O=C(NCc1cccc(Cl)c1)c1ccc(NC(=O)N2CCSc3ccccc32)cc1	-6%	nt	nt	-1%	?	?
COc1ccc(NC(=O)Nc2ccccc2SC)cc1	-13%	30*	105*	i	2%[46.1 µM]	?
CSc1ccccc1NC(=O)Nc1ccc(Cl)cc1	-12%	55*	83	-2%	?	?
Cc1ccc(S(=O)(=O)Nc2ccc(SC(F)F)cc2)c(C)c1	?	3	-1	-12%	?	-12%
COc1ccc(NC(=O)Nc2ccccc2F)cc1Cl	-23%	32*	99*	-4%	?	?
Cc1ccc(C)n1-n1c(C)nc2sc3c(c2c1=O)CCCCC3	-11%	0	23	nt	?	?
O=C(C#Cc1ccccc1)Nc1ccccc1F	nt	34*	59	nt	nt	nt
CNC(=O)Nc1ccccc1F	-8%	-5	-21	-9%	1%	-2%
COc1cc(C(=O)N(Cc2cccnc2)c2nc3cc(C)c(C)cc3s2)cc(OC)c1OC	-27%[7.34 µM]	nt	nt	?	?	nt
COC(=O)c1ccc(NC(=O)Nc2ccccc2F)cc1	-10%	40*	115*	-11%	?	?
O=C(Nc1ccc(F)cc1)Nc1ccccc1F	-15%	65*	109*	-13%	-21%[46.1 µM]	?
O=c1c2c3c(sc2nc2n1CCC2)CCCC3	nt	17	27	nt	nt	2%
CCCN1CCCC(c2ccc(Nc3nc(Nc4cc(F)ccc4C(N)=O)c4cc[nH]c4n3)c(OC)c2)C1 (stereo not drawn)	nt	nt	nt	nt	14.1µM*	nt
CCOc1ccc(NC(=O)c2cnc3sc(N4CCOCC4)nn3c2=O)cc1	-12%	nt	nt	i	2%[46.1 µM]	nt
COc1cccc(NC(=O)c2ccccc2F)c1	-13%	nt	nt	-5%	nt	nt
CCCCCCN1C[C@H](n2cc(C3CC3)nn2)[C@@H](O)C[C@H]1c1ccc(Cl)cc1	nt	nt	nt	nt	15.8µM*	nt
COc1ccc(-c2nc(C)c(CCNC(=O)c3ccccc3Br)s2)cc1OC	-1%[7.34 µM]	nt	nt	-8%[7.34 µM]	-3%[46.1 µM]	nt
CCN(c1cccc(C)c1)S(=O)(=O)c1nnc(NC(=O)c2ccccc2Cl)s1	-22%	nt	nt	-23%	-7%[46.1 µM]	nt
Cc1cc2nc(N3C(=O)CNC3=S)sc2cc1C	-19%	23*	20	-18%	?	?
COc1ccc(CNc2nc3ccccc3n2CCN2CCCCC2)c(OC)c1	-16%	10	24	-16%	-23%	?
Nc1nc2sc3c(c2c(=O)s1)CCCC3	-23%	35*	63	-21%	9%	5%
COc1ccccc1C(=O)N1CCN(C(=O)c2oc3c(C)c(C)ccc3c2C)CC1	-19%	nt	nt	-25%	nt	nt
Cc1nc2sc3c(c2c(=O)o1)CCCC3	3%	-4	23	nt	3%	?
SMILES	Vaccinia Venus	Cycloheximide cs	Shiga inhibitor	VACV mCherry inh	Lassa entry inh	MARV entry inh
O=c1c2c3c(sc2nc2n1CCCCC2)CCCCC3	nt	28*	73*	nt	nt	2%
COc1cccc(Oc2nc(C)nc3c2oc2ccccc23)c1	-14%	nt	nt	-11%	?	nt
COc1cccc(CNc2nc3ccccc3n2CCN2CCCCC2)c1OC	-19%	-1	4	-13%	?	11µM*
Cc1nc2sc3c(c2c(=N)n1N)CCCC3	-6%	-3	2	?	-17%	-13%
CCCCCCN1C[C@@H](n2cc(-c3ccc(F)cc3)nn2)[C@H](O)C[C@H]1c1ccccc1	nt	nt	nt	nt	nt	15.8µM*
O=C(Nc1ccc(NC(=O)c2ccccc2O)cc1)Nc1ccc(F)cc1F	-1%	-2	6	-13%	11%	-3%
O=C(Nc1ccc2ccccc2c1)NC1CCS(=O)(=O)C1 (stereo not drawn)	nt	14*	88	nt	14%	12%
Cc1ccc2c(C)c(C(=O)N(C)C(C)c3ccon3)oc2c1C (stereo not drawn)	-3%	59*	83*	i	-27%	?
CC(C)N(Cc1ccccc1)C(C)C (tested in a mixture with another compound)	nt	-4	2	nt	nt	nt
